About 1,000 (77%) of roughly 1,300 compounds were called active. Roughly 7% stayed inconclusive and do not appear here. The calls are words filed in the database; no cut-off is given here. So high a share suggests a set chosen from earlier hits. Only a sample is shown.

This assay deals with Giardia. Description: qHTS of small molecules that selectively kill Giardia lamblia: Hit Validation. [Related pubchem assays (depositor defined):AID540272]. In kind it is functional. Conditions: read-out: Potency. Background: qHTS replaces the single test concentration by a dilution series.
As to `CCCc1nnc(NC(=O)C2C(=O)c3cccc4c3N(CC4)C2=O)s1` (stereo unspecified), the AC50 is 16.3 µM (active).

The values are drawn from ChEMBL document CHEMBL1201862, “PubChem BioAssay data set” (2004).
